# From PubChem
# HCV inhibitor: qHTS Assay for Inhibitors of Hepatitis C Virus (HCV); Potency, µM (titrated, usually from 41.8 µM), without a hit: at the highest dose activity change, negative = inhibition, hits mostly inhibitors; Huh7.5.1 HCVcc-Cre infection, luciferase reporter, 44 h; actives 3.4% (n = 340,000); further: potency means the concentration at half of the fitted maximal effect
#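 Infectious HCVcc-Cre (~0.5 moi) was added to cells just after compound, with cells seeded 4 h earlier at 1,000 per well. Luciferase activity after 44 h culture reported infection; substrate was incubated 15 min at room temperature before reading.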
# Pf growth 96h: Primary qHTS for delayed death inhibitors of the malarial parasite plastid, 96 hour incubation. AID 504834, 2011. Potency, µM (highest dose often 28.7 µM), inactives show top-dose activity change, negative = inhibition, actives largely listed as inhibitors. P. falciparum luciferase reporter growth, 96 h. actives 6.9% (n = 320,000); further: potency means the concentration at half of the fitted maximal effect
#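 Two-generation exposure (96 h) targets delayed-death phenotype. Reporter parasites carrying integrated firefly luciferase, in red cells at 2% hematocrit and 0.05% parasitemia final, kept at 37 C, 5% CO2; luminescence loss indicates inhibition.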
# HCMV antiviral: qHTS Assay for inhibitors of the human cytomegalovirus (HCMV); HFF cells, HCMV-luciferase reporter, 72 h; hits give low values; activity change, negative = inhibition, % at 57.5 µM; actives 4.5% (n = 410,000); AID 1259415, 2018; in the data active means activity change below about -60%; inconclusive means no clear call, values can overlap the other calls; inactive means above about -39%
#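 Cell-based, HFFs, 1000 cells/well, 16 h 37C; cpds in DMSO + HCMV-luc, MOI 1 PFU/cell; 72 h 37C; OneGlo luminescence after 5 min RT; norm. to buffer vs Salinomycin 10uM.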
# Pf growth 48h: Primary qHTS for delayed death inhibitors of the malarial parasite plastid, 48 hour incubation; Potency, µM (doses to about 28.7 µM), inactives show at the top dose activity change, negative = inhibition, most hits filed as inhibitors; P. falciparum luciferase growth in erythrocytes, 48 h; actives 5.9% (n = 310,000); further: potency means the concentration at half of the fitted maximal effect
#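 Parasite viability was followed by luminescence of a genomically integrated firefly luciferase. Cultures held 0.1% parasitemia at 2% hematocrit (final), incubated under 5% CO2 at 37 C.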
# Lassa entry inh: qHTS for Inhibitors of binding or entry into cells for Lassa Virus | Lassa virus pseudotype entry inhibition, cell reporter | Potency, µM (doses to about 37.9 µM), inactives show top-dose activity change, negative = inhibition, hits mostly inhibitors | actives 1.2% (n = 300,000) | AID 540256, 2011; calls by dose curve; tested in HEK293 cells; further: potency means the concentration at half of the fitted maximal effect; nearly all actives have a fitted effect of over 50% in size
# Marburg entry inh: qHTS for inhibitors of binding or entry into cells for Marburg Virus | actives 1.8% (n = 300,000) | Potency, µM (doses to about 37.8 µM), inactives show at the top dose activity change, negative = inhibition, hits mostly inhibitors | Marburg virus pseudotyped entry inhibition, cell reporter; calls by dose curve; tested in HEK293 cells; further: potency means the concentration at half of the fitted maximal effect
# An asterisk follows results filed as active; ? = inconclusive; nt = no result shown; ! = a repeat was not active; [ ] = remark or other dose. Shown are actives, neighbours in structure and some others; about 14% of the full set was active somewhere. Unless noted, the call rests on the fitted dose curve; in most records, active means well fitted inhibition curve with a large enough effect; inconclusive means small, poorly fitted or top-dose-only effect, or another doubt; inactive means no such curve, though single readings can be large or run the other way. On the % scale 0 is the no-effect control and ±100 the full control effect.
SMILES,HCV inhibitor,Pf growth 96h,HCMV antiviral,Pf growth 48h,Lassa entry inh,Marburg entry inh
Cc1cccc(NC(=O)/C(C#N)=C/c2cn(CC(=O)NCc3ccco3)c3ccccc23)c1C,-2.3%,?,-82.3*,-15.1%,-26.5%,-44.8%
OCC1OC(n2ccc3c(SCc4ccccc4)ncnc32)C(O)C1O (stereo not drawn),-2.0%,nt,52.8,nt,?,22.3%
COc1cccc(CC(=O)Nc2cc(S(=O)(=O)N3CCCCC3)ccc2C)c1,?,?,24.8,?,nt,nt
CCN1C(=O)[C@H]2[C@@H](c3ccc(-c4ccc(F)cc4)c(OC)c3)N3CCC[C@@]3(C(=O)OC)[C@H]2C1=O,3.16µM*,7.38µM*,37.9,7.38µM*,nt,nt
CCN(CC)C(=O)c1oc2ccc(S(=O)(=O)N3CCCCCC3)cc2c1C,25.1µM*,nt,?,?,?,?
CCC[C@H]1[C@@H](NS(=O)(=O)c2ccc([N+](=O)[O-])cc2[N+](=O)[O-])CC[C@@]23CCCN2C(=O)CCC[C@@H]13,nt,nt,-20.6,nt,nt,nt
COC(=O)c1cc(-c2cc(OC)ccc2OC)nc2c1c(=O)n(C)c(=O)n2Cc1ccccc1,-8.9%,2.08µM*,12.6,?,4.2%,1.4%[46.1 µM]
CCOC(=O)c1c(NC(=O)CSc2cn(CCNC(=O)c3ccccc3OC)c3ccccc23)sc2c1CCC2,nt,nt,-6.1,nt,?,12.6µM*
COc1ccc(Cl)cc1Cn1c(C)c(C(=O)NCc2ccc3c(c2)OCCO3)sc1=O,nt,nt,-71.9*,nt,nt,nt
Cc1ccc2nc(-c3ccc(F)cc3)c(Cc3cccc(F)c3)n2c1,nt,nt,115.2,nt,nt,nt
O=C(NC(NC1CCS(=O)(=O)C1)C(=O)c1cccs1)c1ccccc1 (stereo not drawn),-15.1%,nt,25.3,12.6%,1.4%,4.1%
CCN(CC)CCCN(Cc1cc2cc(OC)c(OC)cc2[nH]c1=O)C(=O)Nc1ccccc1,0.4%,nt,-11.5,?,11.0%,-16.3%
Cc1ccsc1-c1nc(CSCC(=O)N2CCN(c3ccccc3)CC2)c(C)o1,?,?,6.3,nt,nt,0.5%
COc1ccc(NC(=O)c2cc3c(Cl)nc4ccccc4c3s2)c(OC)c1,0.4%,-7.7%,-5.3,28.2%,16.6%,3.7%
CC1CCN(C(=O)Cn2c(=O)n(Cc3ccco3)c(=O)c3sccc32)CC1,0.8%,-8.8%,-4.7,-15.0%,13.7%,3.9%[46.1 µM]
Cc1cccc(N2CCN(C(=O)c3cccs3)CC2)c1C,-4.5%,10.4µM*,2.7,-4.3%,?,-10.1%
Cc1cccc(NS(=O)(=O)c2cc(OCC(N)=O)c(C)cc2Cl)c1,-16.2%,-16.5%,27.6,-11.9%,2.4%,-1.9%
CCN(CC)C(=O)COC(=O)c1ccc(O)cc1,9.4%,2.6%,-9.3,8.5%,16.8%,?
COc1ccc(CNC(=S)NC2CCCC2)cc1,12.2%,16.9%,?,-7.1%,11.6%,19.1%
COc1ccc2c(c1OC)C(=O)N1N=C(c3ccc(O)cc3)CC21 (stereo not drawn),9.0%,33.0%,20.7,1.31µM*,-4.7%,-22.2%
COc1cc(C(=O)Nc2ccc(C)cc2C(NCC(=O)NN)c2ccccc2)cc(OC)c1OC (stereo not drawn),-11.0%,4.65µM*,40.3,4.7%[0.00184 µM],nt,nt
COc1ccc(NC(=O)CCNC(=O)c2ccc([N+](=O)[O-])cc2)cc1S(=O)(=O)N1CCCCC1,?,-22.3%,-25.8,?,3.2%,-0.9%
CCc1nnc(NS(=O)(=O)c2ccc(N/C=C/C(=O)c3ccc(OC)cc3)cc2)s1,18.7%,?,11.9,35.8%,-14.9%[46.1 µM],?
COc1ccc(CNC(=O)C2=CC(c3ccc(OC)c(OC)c3)=NS(=O)(=O)N2C)cc1,-21.4%,40.5%,-19.5,-0.4%,-6.2%[46.1 µM],?
CCOC(=O)[C@H]1[C@H]2COc3ccc(Cl)cc3[C@@H]2N2C(=O)CN(CC3CCCO3)C(=O)[C@@]12C (stereo partly drawn),18.2%,?,5.8,-11.7%,nt,nt
SMILES,HCV inhibitor,Pf growth 96h,HCMV antiviral,Pf growth 48h,Lassa entry inh,Marburg entry inh
O=C(CN1CCCC1)Nc1c(Cl)cccc1Cl,8.1%,0.4%,26.1,-8.3%,12.8%[46.1 µM],8.8%[46.1 µM]
CN1CCN(c2ncnc3c2ncn3[C@H]2CN(Cc3ccc4c(c3)OCO4)C[C@@H](CO)O2)CC1,nt,nt,-29.1,nt,nt,nt
O=C(CNC(=O)C12CC3CC(CC(C3)C1)C2)N1CCN(S(=O)(=O)c2cccs2)CC1,?,?,?,?,-21.6%,-23.5%
Clc1ncnc2scc(-c3ccc(Br)cc3)c12,?,0.329µM*,?,0.828µM*,?,?
COc1ccc(CC(=O)NCc2cccc(CNC(=O)Cc3ccc(OC)c(OC)c3)c2)cc1OC,-1.8%,8.28µM*,17.1,-17.0%,nt,nt
O=C1c2cccc3c([N+](=O)[O-])ccc(c23)C(=O)N1c1ccc(Cl)cn1,10µM*,154.3%,-105.1*,-0.6%,?,?
CCOC(=O)Nc1ccc2c(c1)N(C(=O)OC)c1ccccc1CC2,-5.1%,-8.3%,16.3,5.4%,?,-24.5%
NC12CC3CC(C1)CC(CO)(C3)O2,-3.5%,8.28µM*,50.4,0.0%,20.4%,0.6%
CC1CN(c2oc(-c3cccs3)nc2C#N)CC(C)O1 (stereo not drawn),-8.7%,-4.8%,43.9,10.4µM*,-7.8%,?
CCOc1ccccc1CN1CCc2nc(N3CCN(c4ccccc4F)CC3)ncc2C1,nt,nt,-64.1*,nt,-18.2%[46.1 µM],nt
CCn1nc(C)c(CNC(=O)c2cc(COc3ccc(F)cc3Cl)on2)c1C,?,-20.1%,-84.9*,-22.1%,nt,nt
COc1ccc(NS(=O)(=O)c2cccc(NC(=O)CCC(=O)c3ccc(Cl)cc3)c2)cc1,8.91µM*,?,-83.3*,-8.7%,?,?
O=C(Nc1ccc(S(=O)(=O)NC2=NCCCCC2)cc1)c1ccc(Cl)cc1Cl,?,7.2%,?,-18.6%,-27.0%,-16.5%
CCCn1nc(NC(C)=O)c2cc3cccc(C)c3nc21,11.2µM*,8.3%,-11.2,-8.2%,nt,nt
Cn1c(CN2CCCCC2)nc2cc(NC(=O)c3cccc(Br)c3)ccc21,5.62µM*,4.65µM*,-95.0*!,nt,?,?
Cc1ccc(C)c(N2CCN(C3C(=O)Nc4ccccc4-n4nnnc43)CC2)c1 (stereo not drawn),nt,nt,5.3,nt,nt,nt
